In the library only some 10% were active in any assay of this set; here they are far more common.
VDR inhibitor: vitamin D3 receptor (human) inhibition. VDR-SRC2-3 peptide fluorescence polarization, 2 h. Potency, µM, for inactives: max response, negative = inhibition, actives largely listed as inhibitors. AID 504847. hit rate 0.93% among 400,000; note: potency is the fitted concentration of half-maximal effect
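After 23 nl compound addition and a short centrifugation, plates sat for 2 hours at ambient temperature; polarization of fluorescence then indicated loss of VDR binding to peptide SRC2-3.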
PLK1 PBD inh: blocks phosphopeptide binding to human PLK1 polo-box domain. P53350. Plk1 PBD binding of FITC phosphopeptide, fluorescence polarization. Potency, µM, for inactives: max response, negative = inhibition, most hits filed as inhibitors. hit rate 2.8% among 360,000. AID 720504; note: potency is the fitted concentration of half-maximal effect; series mostly up to about 57 µM; nearly all actives have a fitted effect of over 65% in size
Target sequence (P53350 whole entry, looked up, the tested form may be a part): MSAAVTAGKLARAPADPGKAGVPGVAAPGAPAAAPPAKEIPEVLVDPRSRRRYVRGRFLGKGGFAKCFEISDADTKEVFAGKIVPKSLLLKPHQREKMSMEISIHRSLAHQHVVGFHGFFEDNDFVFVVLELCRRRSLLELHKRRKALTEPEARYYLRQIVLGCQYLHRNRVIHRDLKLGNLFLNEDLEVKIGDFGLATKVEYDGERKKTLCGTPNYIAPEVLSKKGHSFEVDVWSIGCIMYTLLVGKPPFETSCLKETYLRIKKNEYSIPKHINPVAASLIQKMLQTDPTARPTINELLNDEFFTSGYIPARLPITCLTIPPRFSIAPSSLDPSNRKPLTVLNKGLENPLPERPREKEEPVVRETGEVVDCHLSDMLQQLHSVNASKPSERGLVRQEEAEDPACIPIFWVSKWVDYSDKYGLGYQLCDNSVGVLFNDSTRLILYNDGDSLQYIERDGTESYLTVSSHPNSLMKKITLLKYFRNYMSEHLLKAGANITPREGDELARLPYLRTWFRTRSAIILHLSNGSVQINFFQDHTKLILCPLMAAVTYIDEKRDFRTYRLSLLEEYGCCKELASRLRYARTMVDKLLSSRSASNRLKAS
CCT modulator: modulators of cytosolic chaperonin (CCT/TRiC) activity | purified chaperonin ATPase assay, HTRF ADP detection, 30 min | activity change, % (test concentration not listed), hits read low | hit rate 0.3% among 360,000 | AID 651819; in the data active = activity change below about -30%
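TRiC (40 or 20 nM final, by batch activity) in 30 mM Tris pH 7.4, 100 mM KCl, 5 mM MgCl2, 1 mM DTT was treated with compound at 76 uM single dose, then 10 uM ATP, 30 min at 37 °C. ADP was read by HTRF Transcreener.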
Sfp inh: Sfp phosphopantetheinyl transferase inhibition. Q9F4F7. Biochemical Sfp PPTase activity, qHTS. Potency, µM, inactives show largest response in the series, negative = inhibition, most hits filed as inhibitors. hit rate 3.5% among 310,000;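 note: the enzyme is Sfp with the accession as filed and its product quenches rhodamine fluorescence; potency is the fitted concentration of half-maximal effect; 0% = enzyme reaction without inhibitor and -100% = no enzyme wells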
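After 15 min at room temperature with compound, 15 nM Sfp received 5 uM rhodamine-CoA plus 12.5 uM BHQ-2-ybbR (50 mM Hepes pH 7.6, 10 mM MgCl2). Rate came from the fluorescence difference over 30 min, ex 525/em 598 nm.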
G9a inh: G9a (human) methyltransferase inhibition. G9a H3K9 monomethylation, AlphaScreen, 2 h. Q96KQ7. hit rate 8.8% among 350,000. Potency, µM (series often up to 102 µM), for the others: at the highest dose activity, negative = inhibition, hits mostly inhibitors; note: potency is the fitted concentration of half-maximal effect; nearly all actives have a fitted effect of over 75% in size
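Step 1: enzyme (final 20 nM) with compound, 15 min RT. Step 2: substrate peptide 500 nM and SAM 20 uM, 2 h RT. Step 3: anti-H3K9me1 antibody and AlphaScreen beads, 10 min, then plate read.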
Mm-Cpn inhibitor: blocks the Methanococcus maripaludis chaperonin Mm-Cpn; hit rate 0.031% among 330,000; Potency, µM (top dose mostly 76.9 µM), for inactives: at the highest dose activity, negative = inhibition, most hits filed as inhibitors; AID 504842; purified Mm-Cpn ATPase, ADP Transcreener TR-FRET; note: potency is the fitted concentration of half-maximal effect; nearly all actives have a fitted effect of over 80% in size
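Eu-cryptate anti-ADP/ADP-d2 competition gives a ratio inversely related to ADP. Enzyme at 25 nM was pre-exposed to compound for 10 min, then given 10 uM ATP for 30 min, 37°C throughout.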
* marks the source's active call; other numbers are inactive results; ? = inconclusive; . = no result shown; [ ] = another dose, or the depositor's remark. Unless noted, calls come from the whole dose curve; as a rule, active = well fitted curve in the direction sought with a large enough effect; inconclusive = small, poorly fitted or top-dose-only effect, or another doubt; inactive = no such curve, though single readings can be large; an effect the other way counts as inactive or inconclusive. Unless noted, % is set by controls: 0 for no effect and ±100 for the full control effect.

SMILES | VDR inhibitor | PLK1 PBD inh | CCT modulator | Sfp inh | G9a inh | Mm-Cpn inhibitor
O=C(NNC(=S)Nc1ccc(C(=O)O)c(O)c1)c1ccncc1 | ? | 27µM* | -2 | . | . | .
CCOC(=O)N/N=C1/C[C@@H](O)[C@@H](O)[C@@H]2[C@@H]3C(=O)N(C[C@@H]4CCCO4)C(=O)[C@H]3CC[C@@H]12 | . | . | . | 18% | . | .
CCCCCn1c(CCCNC(=O)c2cccc(C)c2)nc2ccccc21 | 8% | . | . | . | 3%[59 µM] | .
COc1ccc(N=NC2=C(O)CC(C)(C)CC2=O)c(OC)c1 | 5% | 11% | -6 | 10% | 28µM* | 1%
CC(=O)c1ccc(N2CCN(S(=O)(=O)c3ccc(-c4coc(C)n4)cc3)CC2)cc1 | 17% | . | . | . | 0%[59 µM] | .
Clc1ccc(CO/N=C2\CCCc3nonc32)cc1 | ? | 21µM* | 2 | -3% | 111% | 1%
CCOc1ccc(/C(O)=C2/C(=O)C(=O)N(c3ncccn3)C2c2ccc(Cl)cc2)cc1 (configuration not stated) | ? | -21% | -2 | ? | 50µM* | -12%
O=c1[nH]c2ccc(NS(=O)(=O)c3ccc(F)c(Cl)c3)cc2[nH]1 | -18% | -22% | 0 | 4% | ? | 3%
O=C1C2CCCCC2C(=O)N1c1ccc(NC2CCCCC2)c([N+](=O)[O-])c1 (configuration not stated) | -18% | 6% | 0 | 4% | 8.9µM* | 1%
CCc1ccccc1NC(=O)NNC(=O)c1ccc2ccccc2c1O | 0% | -2% | -1 | 8% | 117% | -1%
O=C(Oc1ccc(C(=S)N2CCOCC2)cc1Br)c1cc(Cl)ccc1Cl | -20% | ? | 2 | 6% | 45µM* | -1%
Cc1nn(CC(=O)Nc2cc(F)ccc2F)c(=O)c2cccn12 | 20% | . | . | . | -36%[59 µM] | .
Cn1c2nc3ccccc3c-2nc2ccccc21 | . | -7% | 0 | . | . | .
CC(=O)c1c(C)[nH]c(=S)c(C#N)c1-c1ccc(Cl)cc1 | ? | -23% | -1 | ? | 4.5µM* | -4%
O=C1Nc2cc(S(=O)(=O)N3CCCC3)ccc2N2CCCC12 (configuration not stated) | 3% | -29% | 0 | -29% | 22µM* | -5%
O=C(CCS(=O)(=O)c1ccccc1)Nc1nc(-c2cccs2)cs1 | -11% | -8% | 1 | -1% | 50µM* | -1%
CC1CCN(S(=O)(=O)c2ccc3c(c2)CCN3C(=O)C2CCC2)CC1 | -16% | 24µM* | 0 | 10% | 22% | -2%
COc1cc(C(=O)Nc2c(C(=O)O)[nH]c3ccccc23)cc(OC)c1OC | 4% | -7% | 0 | -5% | 16µM* | -4%
COc1ccc(OC)c(N/C(C)=C/C(=O)c2ccncc2)c1 | -26% | -5% | -6 | 2% | 40µM* | -1%
CCc1cccc(C)c1NC(=O)c1cnn(-c2ccc(F)cc2)c1-n1cccc1 | 12% | . | . | . | -11%[59 µM] | .
Cc1cc(C)c2cc(C)c(SCC(=O)NCc3ccco3)nc2c1 | 38% | -19% | -3 | 4% | -7% | -15%
C=CCn1c(SCn2nnc3ccccc3c2=O)nnc1-c1ccc(F)cc1 | -4% | -1% | 2 | 9% | 32µM* | -9%
COc1ccc(OC)c(NC(=O)c2c(NCc3ccc(OC)c(OC)c3)sc3c2CCC(C)C3)c1 (configuration not stated) | 1% | . | . | . | 13µM* | .
Brc1cccc(CN2CCCCCC2)c1 | 4% | -2% | 0 | 2% | 25µM* | 0%
COC(=O)c1cn(C(=O)c2cc(OC)cc(OC)c2)c2ccccc12 | -5% | -3% | 2 | 1% | 51% | 1%
SMILES | VDR inhibitor | PLK1 PBD inh | CCT modulator | Sfp inh | G9a inh | Mm-Cpn inhibitor
COc1cccc(-c2cc(C(=O)Nc3cc(OC)c(OC)c(OC)c3)on2)c1 | 0% | . | . | . | -40%[59 µM] | .
CS(=O)(=O)N1N=C(c2ccco2)CC1c1ccc(Cl)cc1Cl (configuration not stated) | 5% | 1% | 0 | 40µM* | . | 0%
COC(=O)c1ccc(Cn2nc(C)cc2C)cc1 | -17% | ? | 3 | 7% | 0%[59 µM] | 1%
COC(=O)N(C)c1nc2ccccc2s1 | 18% | 1% | -3 | 3% | 1%[59 µM] | 0%
CCn1c(-c2ccc([N+](=O)[O-])cc2)n[nH]c1=S | 37% | -11% | -5 | 4% | 4µM* | 1%
Nc1cccc2[nH]c(C(F)(F)F)nc12 | -9% | ? | 1 | 4% | 28µM* | 0%
O=C(CC1C(=O)OCC2CCCCN21)Nc1ccccc1C(F)(F)F (configuration not stated) | -23% | -6% | -1 | -89% | 45µM* | -5%
CN(C)/C=C1/NC(=S)NC1=O | 4% | -5% | -6 | 79µM* | 35µM* | -2%
CCCn1cc(S(=O)(=O)c2cccc(Cl)c2)c(=O)c2cc(F)c(N3CCCC3)cc21 | 10% | . | . | . | 1%[59 µM] | .
O=C(c1cccs1)N1CCN(Cc2cccc([N+](=O)[O-])c2)CC1 | -10% | -22% | 2 | -25% | 11µM* | -2%
O=[N+]([O-])c1ccc(C[n+]2cccc(O)c2)cc1 | 4% | 0% | 0 | . | -8%[2.33 µM] | 0%
Cc1ccccc1Nc1c(-c2ccncc2)nc2ccc(Br)cn12 | -5% | -6% | -1 | -4% | -9%[59 µM] | -1%
Cc1ccc(S(=O)(=O)N/N=C\c2ccc([N+](=O)[O-])o2)cc1C | -13% | -12% | -1 | 12% | 79% | 2%
COc1cnn(-c2ccc(F)cc2)c(=O)c1Br | 9% | 1% | -66* | 17% | 0% | -22%
